# Among all 1,000 compounds or so, about 570 (57%) were called active. How the calls were made is not given here. So high a share suggests a set chosen from earlier hits. The list is a sample of the results.
# Biological target: Potassium voltage-gated channel subfamily KQT member 2 (Rattus norvegicus) (UniProt O88943)
# Test: blockers of KCNQ2 thallium flux – cell-based, confirmation (AID 493025);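 on activity change, negative = inhibition: 0% = vehicle wells and values are ratio percent relative to vehicle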
# Settings: KCNQ2-expressing cells, at 10 µM; activity change, negative = inhibition: active compounds read low; outcome: inhibition
# Sequence of Potassium voltage-gated channel subfamily KQT member 2 (Rattus norvegicus) (O88943 whole entry, looked up): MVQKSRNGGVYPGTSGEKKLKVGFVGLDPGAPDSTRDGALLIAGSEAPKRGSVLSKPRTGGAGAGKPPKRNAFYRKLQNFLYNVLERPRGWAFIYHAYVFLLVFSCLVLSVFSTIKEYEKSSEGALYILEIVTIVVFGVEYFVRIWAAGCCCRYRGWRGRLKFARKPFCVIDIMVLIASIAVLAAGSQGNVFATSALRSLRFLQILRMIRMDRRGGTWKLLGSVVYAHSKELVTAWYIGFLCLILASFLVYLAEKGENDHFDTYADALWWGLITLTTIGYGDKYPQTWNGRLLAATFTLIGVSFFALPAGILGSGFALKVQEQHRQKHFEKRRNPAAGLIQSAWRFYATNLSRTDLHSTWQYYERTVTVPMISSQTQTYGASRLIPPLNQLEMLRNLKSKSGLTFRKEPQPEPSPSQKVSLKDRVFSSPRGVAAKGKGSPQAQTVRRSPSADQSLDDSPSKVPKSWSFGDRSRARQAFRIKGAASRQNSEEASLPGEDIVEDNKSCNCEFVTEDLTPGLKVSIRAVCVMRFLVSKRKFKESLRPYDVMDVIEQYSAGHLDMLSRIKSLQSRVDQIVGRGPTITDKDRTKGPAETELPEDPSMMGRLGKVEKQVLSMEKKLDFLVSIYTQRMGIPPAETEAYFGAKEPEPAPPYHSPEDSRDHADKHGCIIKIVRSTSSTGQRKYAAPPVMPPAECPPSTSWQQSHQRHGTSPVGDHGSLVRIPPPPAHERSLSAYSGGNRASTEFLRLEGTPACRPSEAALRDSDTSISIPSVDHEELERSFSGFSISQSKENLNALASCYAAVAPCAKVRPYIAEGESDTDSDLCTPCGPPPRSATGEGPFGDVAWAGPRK
row,SMILES,"activity change, negative = inhibition"
1,O=C(Nc1ccc(Cl)c(Cl)c1)N1CC=C(c2ccccc2)CC1,inactive
2,COc1ccc(Cl)cc1NC(=O)CN(C)Cc1ccc(OC)c(OC)c1,inactive
3,Cc1ccc(C(C)C)cc1OCC(=O)Nc1ccccc1N1CCCC1,inactive
4,O=C(Nc1ccccc1Cl)/C(Cl)=C(\Cl)S(=O)c1ccccc1 (stereo unspecified),-22.5% (active)
5,CCc1ccc(-c2nn(-c3ccccc3)cc2CSC(=N)N)cc1,-37.5% (active)
6,Cc1ccccc1N1CCN(CC(=O)NCc2ccc(Cl)cc2)CC1,inactive
7,CCc1ccc2ncc(C(=O)c3ccccc3)c(N3CCOCC3)c2c1,-20.5% (active)
8,CCOC(=O)N1CCC(N(CCOC)C(=O)Nc2ccc(C)c(C)c2)CC1,-33% (active)
9,CC(C)N(C(=O)CSc1nc(COc2ccccc2)nc2ccccc12)C(C)C,-42.5% (active)
10,Cc1cccc(C(=O)OC(C)C(=O)NC2CCCc3ccccc32)c1O (stereo unspecified),-27% (active)
11,CN(Cc1ccccc1F)C(=O)C(Cc1ccccc1)NC(=O)c1ccccc1 (stereo unspecified),-29% (active)
12,COc1cccc(COc2ccc(N(C)S(=O)(=O)c3ccccc3)cc2)c1,inactive
13,Cc1ccc(C2=Nc3c(ccc4ccccc34)C(c3ccncc3)=NN2)cc1,inactive
14,Cc1nc2ccccc2c(-c2ccccc2)c1C(=O)c1ccccc1,-31% (active)
15,CCc1ccc(-c2cc(C(=O)NCc3ccco3)c3ccccc3n2)s1,inactive
16,CC(C)[C@H](NC(=O)OCc1ccccc1)C(=O)OCc1ccccc1,-23.5% (active)

row,SMILES,"activity change, negative = inhibition"
1,CC(C)C(NC(=O)OCc1ccccc1)C(=O)OCC(=O)N1C(C)CCCC1C (stereo unspecified),inactive
2,COc1ccc(CN(C)C(C)C(=O)NC2CCCc3ccccc32)cc1 (stereo unspecified),-19.5% (active)
3,Cc1ccccc1C(=O)Nc1ccccc1Sc1ccccc1,-26% (active)
4,C=CS(=O)c1sc(Cl)c(N2CCOCC2)c1[N+](=O)[O-] (stereo unspecified),-32.5% (active)
5,Fc1ccc2[nH]c3c(N4CCSCC4)ncnc3c2c1,-38.5% (active)
6,CCc1ccccc1NC(=O)/C(=C/c1ccccc1)c1ccccc1,-33% (active)
7,Cc1ccc(N2C(=O)C3C(c4ccccc4)(C2=O)C3(c2ccccc2)c2ccccc2)cc1 (stereo unspecified),inactive
8,Cc1ccc(C(=O)c2c(NC(=O)c3ccccc3)sc(C)c2C)cc1,-21% (active)
9,CC(NC(=S)NNS(=O)(=O)c1ccc(C(C)(C)C)cc1)c1ccccc1 (stereo unspecified),inactive
10,O=C(OCC(=O)N(CCc1ccccc1)Cc1ccccc1)c1ccccc1[N+](=O)[O-],inactive
11,CC(C(=O)NCC1CCCCC1)N(C)Cc1cccc(Cl)c1 (stereo unspecified),-47% (active)
12,C=CCn1c(SCC(=O)/C(C#N)=C(\C)N)nc2sc(C)c(C)c2c1=O,inactive
13,CCOC(=O)C(C)Sc1nc2ccccc2c(=O)n1CC1CCCCC1 (stereo unspecified),-32% (active)
14,COC(=O)C1=C(C)N(C(C)c2ccccc2)C(=O)/C1=C\c1ccco1 (stereo unspecified),-22.5% (active)
15,CSCc1cc(N(C)C)nc(SCc2ccc(Cl)cc2Cl)n1,-19.5% (active)

# — PubChem BioAssay AID493025 (Johns Hopkins Ion Channel Center, 2011)
